An excerpt weighted towards active compounds, which were near 3.4% of everything screened.
KLK7 zymogen act = proKLK7 zymogen activators, primary screen, biochemical, fluorescence intensity. Kallikrein-7 (Homo sapiens), P49862. purified proKLK7, EDANS-DABCYL substrate fluorescence; 100% is mature enzyme control, 0% vehicle. activation, % at 7 µM. 370,000 tested, 0.9% active. AID 652039, 2013;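 active means activation above the mean of all tested compounds plus 3 SD, computed per campaign excluding outliers beyond control limits, cut at about 13% in these data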
ADAM10 inh = human ADAM10 inhibitors, primary screen, biochemical, QFRET, HTS; 370,000 tested, 0.62% active; AID 720582, 2013; inhibition, % at 7 µM; recombinant ADAM10, EDANS/DABCYL FRET peptide cleavage, 3 h; Disintegrin and metalloproteinase domain-containing protein 10 (Homo sapiens), O14672;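 active means inhibition above a per-campaign cutoff equal to the mean of compounds falling between control-based bounds plus 3 SD, cut at about 20% in these data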
CendR NRP1 mod = modulators of CendR peptide binding to NRP-1, primary screen, biochemical, fluorescence polarization, uHTS | FAM-RPARPAR peptide binding to NRP-1 | 360,000 tested, 0.85% active | inhibition, % at 25 µM | Neuropilin-1 (Homo sapiens), O14786;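 active means inhibition or corrected inhibition above about 18%, plus a signal ratio from 0.5 to 1.5, limit read from the data, passing the limit was not always enough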
ADAM17 inh = ADAM17 inhibitors, primary screen, biochemical, QFRET. Disintegrin and metalloproteinase domain-containing protein 17 (Homo sapiens), P78536. recombinant ADAM17, EDANS/DABCYL FRET peptide cleavage. inhibition, % at 6.95 µM. 370,000 tested, 0.83% active. AID 720648, 2013;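 active means inhibition above the mean of compounds lying between control limits plus 3 SD, set per campaign, cut at about 8.5% in these data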
Target sequence (P78536 215-824 limits assumed): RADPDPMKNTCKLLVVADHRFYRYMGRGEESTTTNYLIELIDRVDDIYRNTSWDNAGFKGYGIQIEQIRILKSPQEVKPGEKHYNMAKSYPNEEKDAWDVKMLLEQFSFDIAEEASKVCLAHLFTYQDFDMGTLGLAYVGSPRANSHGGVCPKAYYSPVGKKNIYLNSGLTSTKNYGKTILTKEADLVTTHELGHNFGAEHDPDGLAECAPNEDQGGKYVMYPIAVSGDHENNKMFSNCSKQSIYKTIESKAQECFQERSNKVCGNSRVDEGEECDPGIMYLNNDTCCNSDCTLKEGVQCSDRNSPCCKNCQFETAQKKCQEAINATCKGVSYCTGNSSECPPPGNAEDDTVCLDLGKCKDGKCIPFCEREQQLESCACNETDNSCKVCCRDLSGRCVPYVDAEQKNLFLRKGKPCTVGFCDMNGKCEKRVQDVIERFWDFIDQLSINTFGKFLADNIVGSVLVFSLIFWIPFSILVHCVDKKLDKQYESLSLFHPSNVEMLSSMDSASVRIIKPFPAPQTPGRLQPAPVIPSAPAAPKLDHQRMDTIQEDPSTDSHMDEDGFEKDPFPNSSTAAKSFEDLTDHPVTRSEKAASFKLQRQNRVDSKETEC
HGIII-sPLA2 inh = human group III sPLA2 inhibitors, primary screen, biochemical, QFRET, BODIPY PC-A2 liposome substrate | 370,000 tested, 0.56% active | QFRET BODIPY PC-A2 liposome hydrolysis, fluorescence | inhibition, % at 12.2 µM | Group 3 secretory phospholipase A2 (Homo sapiens), Q9NZ20 | AID 743126, 2013;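 active means inhibition above mean plus 3 SD of compounds lying within the high and low control bounds, cut at about 19% in these data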
A number is an active result; 0 = inactive; - = no result shown.

SMILES | KLK7 zymogen act | ADAM10 inh | CendR NRP1 mod | ADAM17 inh | HGIII-sPLA2 inh
CCCOc1ccc(-c2nc(CSCC(=O)NC3CC3)c(C)o2)cc1 | - | 0 | - | 0 | 0
C=CCN1C(=O)[C@H](CC(=O)N2CCN(C(=O)C3CC3)CC2)[C@@]2(C(=O)OCC)CCCC=C12 | 0 | 0 | - | 0 | 0
COc1ccc(/C=C/C(=O)NCC(=O)N/N=C/c2ccc(OC)cc2)cc1 | 0 | 0 | 20 | 0 | 0
COc1ccc(C(=O)C2CCCN(C(=O)c3c4c(nn3C)CCCC4)C2)cc1F (stereo unspecified) | 0 | 0 | 0 | 0 | 0
Cc1ccc(C2(c3noc(CN(C)Cc4cnn(C)c4)n3)CCCC2)cc1 | 0 | 0 | 34 | 0 | 0
COc1ccc(NC(=S)NC(NC(=O)c2cccc(C)c2)C(Cl)(Cl)Cl)c([N+](=O)[O-])c1 (stereo unspecified) | 0 | 21 | 0 | 0 | 0
Nc1[nH]nc2nc(N3CCCC3)nc(-c3ccccc3)c12 | 0 | 0 | 0 | 0 | 0
CC(=O)CC[C@@H]1CC[C@]2(CCCN(C(=O)c3ccco3)C2)O1 | 0 | 0 | - | 0 | 0
Cc1cc(NC(=O)CSc2nc(N)c(NC(=O)c3ccc(F)c(F)c3)c(=O)[nH]2)no1 | 0 | 0 | 23 | 0 | 0
CC(=O)c1cccc(S(=O)(=O)N2CCC(C(=O)O)(c3ccccc3)CC2)c1 | 0 | 0 | 24 | 0 | 0
Cn1cccc1/C=N/NC(=O)c1ccccn1 | 0 | 0 | 0 | 0 | 0
CCOc1ccc(C2CC(c3ccc(CC)cc3)n3nc(N)nc3N2)cc1 (stereo unspecified) | 0 | 0 | 44 | 0 | 0
C[C@H]1[C@@H](NC(=O)C2CCC2)CC[C@@]23CCCN2C(=O)CCC[C@@H]13 | - | 0 | - | 0 | 0
Cc1cc(C(=O)CSc2nc(N)cc(N)n2)c(C)n1CC1CCCO1 (stereo unspecified) | 0 | 0 | 0 | 0 | 0
Cn1nc2c(c1C(=O)N1CCCC(C(=O)c3cc(F)ccc3F)C1)CCCC2 (stereo unspecified) | 0 | 0 | 53 | 0 | 0
CCN(CC)c1ccc(NC2=C(Cl)C(=O)c3ccccc3C2=O)cc1 | - | - | 36.2 | - | -
CCOc1ccc(N=Cc2ccc([N+](=O)[O-])cc2)c(O)c1 | 18 | 0 | 0 | 0 | 0
C=CCN1C(=O)/C(=C/c2ccc(O)c(OC)c2)S/C1=N/c1nccs1 | 0 | 22 | 0 | 0 | 0
COC(=O)N[C@@H]1C[C@H]2[C@@H]3CC[C@H]4C[C@@H](OC)CC[C@]4(C)[C@H]3CC[C@]12C | 0 | 0 | 28 | 0 | 0
OCCN1CCN(c2nc(-c3ccccc3)c3cc(Cl)ccc3n2)CC1 | 0 | 0 | 0 | 0 | 0
S=C(Nc1ccc(Cl)c(Cl)c1)NC1CCN(Cc2ccccc2)CC1 | 0 | 20 | 0 | 0 | 0
CCCCC(O)(CCCC)C(=O)NN(C(=O)OC)c1ccccc1 | 0 | 0 | 31 | 0 | 0
CN1CCN(S(=O)(=O)c2cccc([N+](=O)[O-])c2)CC1 | - | - | 0 | - | -
COc1cc(C(=O)NC2CCCCN(Cc3cccc(Cl)c3)C2=O)cc(OC)c1OC (stereo unspecified) | 0 | 0 | - | 0 | 0
Cc1c(C)c2c(OCC(=O)NC3CC3)cc3c(c2oc1=O)CCC(C)(C)O3 | 0 | 0 | 0 | 0 | 0
SMILES | KLK7 zymogen act | ADAM10 inh | CendR NRP1 mod | ADAM17 inh | HGIII-sPLA2 inh
CCCn1cnc2c1c(=O)n(CCCCC(C)=O)c(=O)n2C | 0 | 0 | 31.7 | 0 | 0
COc1cc2c(cc1OC)CN(C(=O)c1cc(Cl)nc(Cl)c1)CC2 | 0 | 0 | 0 | 0 | 0
COC(=O)C1CCCN(C(=O)C2CCN(S(=O)(=O)c3ccc([N+](=O)[O-])cc3)CC2)C1 (stereo unspecified) | 0 | 0 | - | 0 | 0
c1ccc(C2CC(c3ccccc3)n3c(nc4ccccc43)N2)cc1 (stereo unspecified) | 0 | 0 | 24 | 0 | 0
COc1ccc(N(C)C(=O)c2sc(Cl)nc2C)cc1 | 0 | 0 | 0 | 0 | 0
CCOC(=O)c1c(N)nn(C(=O)C(C)C)c1-c1ccccc1 | 0 | 0 | 22 | 0 | 0
COc1ccc2c(c1)N[C@@](CCNC=O)(c1[nH]c3ccccc3c1CCNC=O)C2=O | - | 0 | - | 0 | 0
COc1ccc(N=C2Sc3ccccc3[C@@H]3C[C@H]4[C@H](CON4C)CN23)c(OC)c1 | 0 | 0 | - | 0 | 0

From PubChem
